# Compound activity from PubChem.
# FECH inh – human FECH heme synthesis enzyme inhibition. hit rate 3.3% among 20,000. P22830. calls only at 10 µM (by protocol). purified FECH, Ni-mesoporphyrin absorbance 550 nm;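 active means enzyme reaction rate more than 3 SD below the solvent-only control wells on the same plate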;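 further: lower slope than DMSO wells means FECH inhibition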
# Target sequence (P22830 whole entry, looked up): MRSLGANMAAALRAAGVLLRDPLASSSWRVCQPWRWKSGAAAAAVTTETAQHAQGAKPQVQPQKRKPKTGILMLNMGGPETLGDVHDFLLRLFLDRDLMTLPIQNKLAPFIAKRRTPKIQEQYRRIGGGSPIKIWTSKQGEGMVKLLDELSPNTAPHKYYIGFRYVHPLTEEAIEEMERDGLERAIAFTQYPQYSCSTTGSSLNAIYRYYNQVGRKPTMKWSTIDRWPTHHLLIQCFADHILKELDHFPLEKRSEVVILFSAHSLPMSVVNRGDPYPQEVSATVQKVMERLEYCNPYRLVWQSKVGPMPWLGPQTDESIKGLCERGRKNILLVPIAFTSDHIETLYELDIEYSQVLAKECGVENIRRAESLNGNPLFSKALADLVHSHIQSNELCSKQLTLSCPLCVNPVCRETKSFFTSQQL
# * = called active by the depositor; i = inactive; + = active, no number. This excerpt belongs to a sample that is enriched for hits.
SMILES,FECH inh
COc1cccc(-c2cc(N3CCN(S(=O)(=O)c4ccc(OC)c(Cl)c4)CC3)ncn2)c1,i
CCN(CC)c1nc(Nc2cccc(Cl)c2)c2cnn(-c3ccccc3)c2n1,i
CCOc1ccc(S(N)(=O)=O)cc1-c1nc(C)no1,i
CCCc1c(C)nc2ncnn2c1Sc1ccc(NC(=O)Nc2ccc(C)cc2)cc1,i
CCc1cccc(C)c1NS(=O)(=O)c1cc(N2C(=O)CCS2(=O)=O)ccc1C,+
Cc1cc(N2CCCC2)nc(Nc2ccc(NC(=O)CCCc3ccccc3)cc2)n1,i
CC(=O)NCC1=CCCN(CCOc2cccc(C)c2C)C1,i
Cc1cccc(OCC(=O)Nc2cc(C)nn2-c2ncnc3c2cnn3-c2cccc(C)c2C)c1,i
COc1ccc(N2C(=O)CCS2(=O)=O)cc1S(=O)(=O)N1CCN(c2ccccc2F)CC1,i
Cc1c(Cl)cccc1Nc1c(-c2ccc3c(c2)CCCC3)c(=O)c1=O,i
Cc1nc2nc(-c3ccccc3)nn2c(Sc2ccccc2NC(=O)c2ccc(Br)o2)c1C,i
Cc1ccccc1Cn1cc(C(=O)N(C)Cc2cccc3cccnc23)nn1,i
CCOc1ccccc1NCc1cc(=O)n2[nH]c(NCc3ccc(F)cc3)nc2n1,i
CCc1nc2nc(C)[nH]n2c(=O)c1NC(=O)Nc1ccccc1F,i
N[C@@H]1c2ccccc2C2(CCN(C(=O)c3nccc4ccccc34)CC2)[C@H]1O,i
COCCn1c(CNS(=O)(=O)c2ccc(CC(C)C)cc2)nc2cccnc21,+
CCCc1cc(Sc2ccc(NC(=O)Nc3cccc(Cl)c3)cc2)n2ncnc2n1,i
CN1CC(=O)N(CC(=O)Nc2ccccc2)c2ccccc2C1=O,i
Cc1cc(C)n2nc(CN(C(=O)c3ccccc3C)c3ccccc3)nc2n1,i
CC(C)Cn1c(CNS(=O)(=O)c2cccc(Cl)c2)nc2cccnc21,i
CCN1C(SCC(=O)Nc2cccc(Br)c2)=NS(=O)(=O)c2ccccc21,+
Cc1ccc(NC(=O)NCCc2nc3cccnc3n2-c2ccccc2)cc1,i
Cc1ccc(N(Cc2nc3nc(C)cc(C)n3n2)C(=O)c2cccc(C)c2)cc1,+
O=c1cc(CNCc2ccccc2)nc2nc(NCc3ccccc3)[nH]n12,+
COc1ccccc1NC(=O)CN1CCN(Cc2ccccc2Cl)S1(=O)=O,i
SMILES,FECH inh
COc1ccccc1NC(=O)Nc1nc(CC(=O)Nc2ccc(C)cc2C)cs1,i
O=C1CCS(=O)(=O)N1c1ccc(S(=O)(=O)NCCc2ccccc2F)cc1,i
Cc1nc2ccccc2n1Cc1cc(C(=O)NCCN(C)C)n[nH]1,i
CC(Cc1cnccn1)NC(=O)c1cccc(-c2cccc(F)c2)c1 (centres undefined),i
Cc1ccc(C)c(CCNC(=O)CCNC(=O)c2ccccc2F)c1,i
Cc1cc(N2CCCCC2)nc(N2CCN(S(=O)(=O)c3ccccc3)CC2)n1,i
CC(c1cccc(-c2ccc3nc[nH]c3c2)c1)N(C)C (centres undefined),i
COC(=O)C1(C(=O)N2CCCN(C)C3(CCN(C)CC3)C2)CC1,i
CNC(=O)c1ccc(Cn2c(=O)c3cc(OC)c(OC)cc3n(CC(=O)Nc3ccccc3C)c2=O)cc1,i
COc1ccc(Nc2nc(NCC(C)O)nc3c2cnn3-c2ccccc2)cc1 (centres undefined),+
Cc1ccc(C(C)NC(=O)CN2CCC(OCc3cccnc3)CC2)cc1 (centres undefined),i
CCCc1cc(=O)n2[nH]c(CNc3ccccc3C)nc2n1,+
CCN1C(SCC(=O)Nc2ccccc2C)=NS(=O)(=O)c2ccccc21,+
CCc1c(C)nc2ncnn2c1Sc1ccccc1NC(=O)Nc1ccc(C)cc1,i
Cc1nc(=O)[nH]c(C)c1CCC(=O)NC(C)c1cnn(C)c1 (centres undefined),i
CC(C)n1cnc2nc(CSc3ccccc3NC(=O)c3ccc(F)c(Cl)c3)cc(=O)n21,i
CC(=O)Nc1ccc(NC(=O)C2CC(=O)NC(N3CCN(c4ccccc4F)CC3)=N2)cc1 (centres undefined),i
CN(Cc1ccsc1)C(=O)C1(c2ccc(F)cc2)CCOCC1,i
CN1CC(=O)N(CC(=O)NCc2ccc(F)cc2)c2ccccc2C1=O,i
CCc1ccc(S(=O)(=O)NCCn2c(C(F)(F)F)nc3cccnc32)cc1,i
Cc1cc(C)cc(NS(=O)(=O)c2cc(C(=O)N3CCCCC3)cs2)c1,i
COc1ccccc1N1CCN(Cc2cc(=O)n3[nH]c(-c4cccc(C)c4)nc3n2)CC1,+
CN(CCOc1ccccc1)c1ncnc2[nH]ccc12,+
Cc1ccc(NC(=O)CN2CCCN(Cc3cccc(C)c3)S2(=O)=O)cc1,+
Cc1cc(C)cc(Nc2nc(N3CCN(c4ccc(F)cc4)CC3)nc3c2cnn3-c2ccccc2)c1,i
COCc1cc(Cn2cnc(-c3ccccc3)c2-c2cccnc2)[nH]n1,i
CCC(C(=O)Nc1ccc(Nc2nc(C)cc(Nc3ccc(C)cc3)n2)cc1)c1ccccc1 (centres undefined),i
